Eight compounds from PubChem BioAssay (Tox21) can be followed below.

The nature of experiment [1]: qHTS assay to test for compound auto fluorescence at 535 nm (green) in HEK293 cells (AID 720680).
Experiment [2] in a line: qHTS assay to test for compound auto fluorescence at 460 nm (blue) in HEK293 cell free culture (AID 720681). In a few lines: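 Blue fluorescence (Ex 405/Em 460 nm, triamterene-equivalent) was read immediately after pin transfer of compound or DMSO into medium (DMEM, 10% FBS) without cells.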
Experiment [3] in a line: qHTS assay to test for compound auto fluorescence at 535 nm (green) in HEK293 cell free culture (AID 720682). Put shortly:
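Read-out: 485/535 nm fluorescence intensity, calibrated against fluorescein. Medium only (DMEM + 10% FBS, no cells); test compound or DMSO vehicle added by pintool before plate reading.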

The nature of experiment [4]: qHTS assay to test for compound auto fluorescence at 590 nm (red) in HEK293 cell free culture (AID 720683). Put shortly:
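Red-channel autofluorescence of compounds in culture medium (DMEM, 10% FBS), no cells, measured at 540/590 nm. Rose Bengal sodium is the reference fluorophore for equivalence.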

Experiment [5] is described as follows: qHTS assay to test for compound auto fluorescence at 590 nm (red) in HepG2 cell free culture (AID 720684). Put shortly: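 Plate contents were MEM with 10% FBS plus test compound or DMSO, no cells. Fluorescence was recorded with 540 nm excitation and 590 nm emission.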
Experiment [6] in a line: qHTS assay to test for compound auto fluorescence at 460 nm (blue) in HepG2 cell free culture (AID 720685). In a few lines: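 Compound (23 nL) or DMSO pinned into cell-free MEM with 10% FBS; blue fluorescence read at 405/460 nm excitation/emission, expressed as auto-fluorescence equivalency to triamterene.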
Experiment [7] in a line: qHTS assay to test for compound auto fluorescence at 535 nm (green) in HepG2 cell free culture (AID 720686).
A short description of experiment [8]: qHTS assay to test for compound auto fluorescence at 460 nm (blue) in HepG2 cells (AID 720687). Put shortly:
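Blue-channel autofluorescence (Ex/Em 405/460 nm, triamterene-equivalent) was measured after 1 hr compound exposure at 37 C, 5% CO2. Cells were HepG2, plated overnight at 37 C in MEM plus 10% FBS.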

Experiment [9] concerns the target Glucocorticoid receptor (Homo sapiens) (UniProt P04150). In words: qHTS assay to identify small molecule agonists of the glucocorticoid receptor (GR) signaling pathway (AID 720691; active = well fitted activation curve with a large enough effect in the signal ratio in the repeat runs, not every such curve was filed as active; the % refers to the signal ratio). Put shortly: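 GR-bla HeLa cells carrying a GRE-driven beta-lactamase reporter, exposed to compounds for 18 h at 37 C. Reporter activation read as fluorescence after 2 h with LiveBLAzer B/G FRET substrate at room temperature.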

Experiment [10] shares this target. The experiment in a line: qHTS assay to identify small molecule antagonists of the glucocorticoid receptor (GR) signaling pathway (AID 720692; active = well fitted inhibition curve with a large enough effect in the signal ratio in the repeat runs, not every such curve was filed as active; the % refers to the signal ratio; note: potency is the fitted concentration of half-maximal effect). Put shortly: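 GR-bla HeLa cells carrying a GRE-driven beta-lactamase reporter received compound after 4 h plating, then dexamethasone (5 nM final). After 18 h at 37C, the FRET substrate was loaded for 2 h at room temperature and fluorescence read.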

The nature of experiment [11]: qHTS assay to identify small molecule antagonists of the glucocorticoid receptor (GR) signaling pathway - cell viability counter screen (AID 720693). Note: nearly all actives have a fitted effect of over 55% in size.
Experiment [12] can be described thus: qHTS assay for identifying genotoxic compounds that show differential cytotoxicity against isogenic chicken DT40 cell lines with known DNA damage response pathways - wild type cell line (AID 743012). Note: nearly all actives have a fitted effect of over 60% in size. Note: potency is the fitted concentration of half-maximal effect. In a few lines: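 Wild-type DT40 cells (300/well) exposed to compounds for 40 hours at 37 C/5% CO2. Viability read by CellTiter-Glo luminescence after 30 min at room temperature.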

Experiment [13] in a line: qHTS assay for identifying genotoxic compounds that show differential cytotoxicity against isogenic chicken DT40 cell lines with known DNA damage response pathways - Rev3 mutant cell line (AID 743014). Note: nearly all actives have a fitted effect of over 55% in size. Note: potency is the fitted concentration of half-maximal effect.
The nature of experiment [14]: qHTS assay for identifying genotoxic compounds that show differential cytotoxicity against isogenic chicken DT40 cell lines with known DNA damage response pathways - Rad54/Ku70 mutant cell line (AID 743015). Note: nearly all actives have a fitted effect of over 60% in size. Note: potency is the fitted concentration of half-maximal effect.
A short description of experiment [15]: qHTS assay to identify small molecule antagonists of the androgen receptor (AR) signaling pathway - cell viability counter screen (AID 743033; note: nearly all actives have a fitted effect of over 45% in size).
The nature of experiment [16]: qHTS assay to identify small molecule antagonists of the androgen receptor (AR) signaling pathway using the MDA cell line - cell viability counter screen (AID 743041; note: nearly all actives have a fitted effect of over 45% in size). Put shortly: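 R1881-driven MDA-kb2 AR-luc cells, 3,000/well, were dosed with library compounds for 16 h; cell health came from CellTiter-Fluor fluorescence in the reporter wells.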

Where “and” joins values, the source holds several entries; their conditions need not be identical. Equal entries are not always repeated. Inconclusive results are not listed. Calls of active or inactive are those of the source. Unless noted, calls come from the whole dose curve; as a rule, active = well fitted curve in the direction sought with a large enough effect in the repeat runs; inconclusive = weak or mixed curves; inactive = no such curve, though single readings can be large; an effect the other way counts as inactive or inconclusive.

Chain of Glucocorticoid receptor (Homo sapiens) (P04150 whole entry, looked up): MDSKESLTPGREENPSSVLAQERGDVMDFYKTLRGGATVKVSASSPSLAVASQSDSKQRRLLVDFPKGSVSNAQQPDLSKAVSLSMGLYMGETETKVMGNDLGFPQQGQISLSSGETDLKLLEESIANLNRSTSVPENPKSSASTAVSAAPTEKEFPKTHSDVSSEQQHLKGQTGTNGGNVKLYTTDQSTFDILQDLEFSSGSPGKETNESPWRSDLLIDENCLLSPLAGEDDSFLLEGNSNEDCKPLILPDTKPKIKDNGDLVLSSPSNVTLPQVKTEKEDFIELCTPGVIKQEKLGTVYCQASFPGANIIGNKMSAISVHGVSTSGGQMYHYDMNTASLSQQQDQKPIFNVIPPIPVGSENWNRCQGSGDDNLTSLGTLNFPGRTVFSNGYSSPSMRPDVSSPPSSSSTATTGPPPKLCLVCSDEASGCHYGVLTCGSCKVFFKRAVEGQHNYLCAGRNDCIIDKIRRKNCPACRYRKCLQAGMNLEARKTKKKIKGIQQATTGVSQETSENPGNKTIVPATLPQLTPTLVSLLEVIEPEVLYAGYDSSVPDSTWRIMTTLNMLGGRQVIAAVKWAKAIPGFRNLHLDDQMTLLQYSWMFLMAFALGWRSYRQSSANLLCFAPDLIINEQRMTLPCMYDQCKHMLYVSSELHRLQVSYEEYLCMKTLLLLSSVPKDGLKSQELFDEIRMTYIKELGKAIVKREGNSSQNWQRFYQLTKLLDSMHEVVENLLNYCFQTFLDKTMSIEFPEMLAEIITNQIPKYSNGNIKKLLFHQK

With `COc1ccccc1OCC(O)CN1CCN(CC(=O)Nc2c(C)cccc2C)CC1` (stereo not drawn), the call in experiment [1], in experiment [2], in experiment [3], in experiment [4], in experiment [5] and in experiment [6] was inactive. The compound was classed as inactive in experiment [7], in [8] and in experiment [11]. Also, the Potency entry in experiment [9], in experiment [10], in experiment [12], in experiment [13], in experiment [14] and in experiment [15] was “inactive” in each case. Besides, the Potency entry in experiment [16] was “inactive”.
As to `NC(=O)c1ccc([N+](=O)[O-])cc1`, the compound was called inactive in experiment [1], in experiment [2], in experiment [3], in [4], in [5] and in experiment [6]. Besides, the result in experiment [7], in [8] and in experiment [11] was inactive. Moreover, the Potency entry in [9], in experiment [10], in [12], in [13], in [14] and in experiment [15] was “inactive” each time. Besides, the Potency entry in [16] is “inactive”.
With `CC(C)(C)c1nnc(NS(=O)(=O)c2ccccc2)s1`, the compound was classed as inactive in experiment [1], in [2], in experiment [3], in [4], in experiment [5] and in experiment [6]. The call in experiment [7], in experiment [8] and in experiment [11] was inactive. Further, the Potency result in experiment [9], in experiment [10], in experiment [12], in [13], in experiment [14] and in experiment [15] was “inactive” each time. The Potency entry in [16] is “inactive”.
On to `CC(C)OC(=O)c1ccccc1`, for which the call in [1], in experiment [2], in experiment [3], in experiment [4], in [5] and in [6] was inactive. Further, the outcome in [7], in experiment [8] and in experiment [11] was inactive. The Potency result in experiment [9], in experiment [10], in experiment [12], in experiment [13], in experiment [14] and in experiment [15] was “inactive” each time. The Potency entry in experiment [16] is “inactive”.
In the case of `CN(C)CCCSc1ccccc1NC(=O)/C=C/c1ccccc1`, the outcome in experiment [1], in experiment [2], in [3], in experiment [4], in experiment [5] and in experiment [6] was inactive. Further, the compound was called inactive in experiment [7], in experiment [8] and in experiment [11]. In addition, the Potency entry in experiment [9], in [10], in experiment [15] and in experiment [16] was “inactive” each time. For the same compound, the Potency in experiment [12] was 26.6 µM (active); in [13], 13.3 µM (active); in experiment [14] it was 29.8 µM (active).
For `FC(F)OC(Cl)C(F)(F)F` (stereo not drawn), the compound was called inactive in experiment [1], in [2], in experiment [3], in experiment [4], in experiment [5] and in experiment [6]. Further, the outcome in experiment [7], in experiment [8] and in experiment [11] was inactive. In addition, the Potency entry in experiment [9], in [10], in experiment [12], in [13], in experiment [14] and in [15] was “inactive” in each case. The Potency entry in experiment [16] was “inactive”.
For `CC/C=C\CC/C=C/CO`, the call in [1], in [2], in [3], in experiment [4], in experiment [5] and in [6] was inactive. Moreover, the call in [7], in experiment [8] and in experiment [11] was inactive. Moreover, the Potency result in experiment [9], in experiment [10], in [12], in [13], in [14] and in [15] was “inactive” each time. Further, in experiment [16], the Potency result is “inactive”.
As for `CC(C)(C)c1ccc(O)c(O)c1`, the compound was called inactive in experiment [1], in [2], in experiment [3], in experiment [4], in experiment [5] and in experiment [6]. The compound was called inactive in [7], in [8] and in [11]. For the same compound, the Potency result in experiment [9], in [15] and in experiment [16] was “inactive” throughout. Besides, the Potency in experiment [10] is 50.9 µM (active); in experiment [12], 17.8 µM (active) and 6.11 µM (active); in experiment [13], 12.6 µM (active) and 7.27 µM (active); in experiment [14], 12.6 µM (active) and 10.5 µM (active).
